According to article PMC7826789 (International Journal of Molecular Sciences, 2021):

Each molecule was assayed on CDK2.

Kinases covered, CDK2:
CC(C)COC(=O)c1ccc2c(c1)/C(=C/Nc1ccc(S(N)(=O)=O)cc1)C(=O)N2 [GW416981X]
O=C(Nc1n[nH]c2nc(-c3ccc(O)cc3)c(Br)cc12)C1CC1 [SB-725317]
NS(=O)(=O)c1ccc(N/N=C2\C(=O)Nc3ccc(-c4cnco4)cc32)cc1 [GW276655]
NS(=O)(=O)c1ccc(N/N=C2\C(=O)Nc3ccc(Cl)cc32)cc1 [GW280670X]
NS(=O)(=O)c1ccc(N/N=C2\C(=O)Nc3ccc(C(=O)NCc4ccncc4)cc32)cc1 [GW300657X]
NS(=O)(=O)c1ccc(Nc2ncc(-c3ccccc3)o2)cc1 [GW572399X]
